In patent US20100081621, “Crystal structure of the catalytic domain of the viral restriction factor APOBEC3G” (published 2010) one finds binding signal data, which are given here for 1 sequence.

Chain of APOBEC3G R374E/R376D (Q9HC16 whole entry R374E/R376D, one chain of several): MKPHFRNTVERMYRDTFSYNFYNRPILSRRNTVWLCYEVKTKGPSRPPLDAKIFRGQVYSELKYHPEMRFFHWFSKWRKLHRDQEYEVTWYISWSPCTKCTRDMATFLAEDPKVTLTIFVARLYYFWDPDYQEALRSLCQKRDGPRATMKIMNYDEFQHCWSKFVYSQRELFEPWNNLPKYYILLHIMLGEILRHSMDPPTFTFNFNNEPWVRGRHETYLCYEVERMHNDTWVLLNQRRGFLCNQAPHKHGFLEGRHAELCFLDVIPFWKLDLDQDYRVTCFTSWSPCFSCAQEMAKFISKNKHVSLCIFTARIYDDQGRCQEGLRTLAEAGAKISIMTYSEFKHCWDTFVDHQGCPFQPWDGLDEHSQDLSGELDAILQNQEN

This assay addresses APOBEC3G R374E/R376D (Homo sapiens, UniProt Q9HC16 Q9HC16:1-384, R374E,R376D). The assay is described as follows: FP; binding impaired by 46%; 5 mM MgCl2, 37 C. To be noted: tags: Sf9, pAcG2T; label: internal fluorescein-dT; ssDNA; [15 (fluorescein-dT)]. As for the experimental part: Apo3G-DNA binding were monitored by changes in steady state fluorescence depolarization (rotational anisotropy). Reaction mixtures (70 μl), containing an F-labeled DNA ([…]) in buffer (50 mM HEPES, pH 7.3, 1 mM DTT and 5 mM MgCl₂) and varying concentration of 0 to 500 nM Apo3G, were incubated at 37° C. The sequence of the ssDNA is: tta gat gag tgt aa(FdT) gtg ata tat gtg tat. Rotational anisotropy was measured as described previously (Chelico et al., 2006). The fraction of DNA bound to protein was determined as described previously (Bertram et al., 2004).
Regarding TTAGATGAGTGTAATGTGATATATGTGTAT, the binding signal is 54 % of wt.
